Assays:
Assay in all cases: log2 ratio of Biotin-Ahx-Ub-VS probe labelling (fragment/DMSO); higher = less target engagement (more negative = stronger competition), active = hit call of the paper (q ≤ 0.05, log2 ratio ≤ -1)
Conditions in all cases: compound concentration: 200 uM; treatment time: 3 h
[1] = biological target: T1, USP42 (UniProt Q9H9J4)
T1 sequence (whole entry): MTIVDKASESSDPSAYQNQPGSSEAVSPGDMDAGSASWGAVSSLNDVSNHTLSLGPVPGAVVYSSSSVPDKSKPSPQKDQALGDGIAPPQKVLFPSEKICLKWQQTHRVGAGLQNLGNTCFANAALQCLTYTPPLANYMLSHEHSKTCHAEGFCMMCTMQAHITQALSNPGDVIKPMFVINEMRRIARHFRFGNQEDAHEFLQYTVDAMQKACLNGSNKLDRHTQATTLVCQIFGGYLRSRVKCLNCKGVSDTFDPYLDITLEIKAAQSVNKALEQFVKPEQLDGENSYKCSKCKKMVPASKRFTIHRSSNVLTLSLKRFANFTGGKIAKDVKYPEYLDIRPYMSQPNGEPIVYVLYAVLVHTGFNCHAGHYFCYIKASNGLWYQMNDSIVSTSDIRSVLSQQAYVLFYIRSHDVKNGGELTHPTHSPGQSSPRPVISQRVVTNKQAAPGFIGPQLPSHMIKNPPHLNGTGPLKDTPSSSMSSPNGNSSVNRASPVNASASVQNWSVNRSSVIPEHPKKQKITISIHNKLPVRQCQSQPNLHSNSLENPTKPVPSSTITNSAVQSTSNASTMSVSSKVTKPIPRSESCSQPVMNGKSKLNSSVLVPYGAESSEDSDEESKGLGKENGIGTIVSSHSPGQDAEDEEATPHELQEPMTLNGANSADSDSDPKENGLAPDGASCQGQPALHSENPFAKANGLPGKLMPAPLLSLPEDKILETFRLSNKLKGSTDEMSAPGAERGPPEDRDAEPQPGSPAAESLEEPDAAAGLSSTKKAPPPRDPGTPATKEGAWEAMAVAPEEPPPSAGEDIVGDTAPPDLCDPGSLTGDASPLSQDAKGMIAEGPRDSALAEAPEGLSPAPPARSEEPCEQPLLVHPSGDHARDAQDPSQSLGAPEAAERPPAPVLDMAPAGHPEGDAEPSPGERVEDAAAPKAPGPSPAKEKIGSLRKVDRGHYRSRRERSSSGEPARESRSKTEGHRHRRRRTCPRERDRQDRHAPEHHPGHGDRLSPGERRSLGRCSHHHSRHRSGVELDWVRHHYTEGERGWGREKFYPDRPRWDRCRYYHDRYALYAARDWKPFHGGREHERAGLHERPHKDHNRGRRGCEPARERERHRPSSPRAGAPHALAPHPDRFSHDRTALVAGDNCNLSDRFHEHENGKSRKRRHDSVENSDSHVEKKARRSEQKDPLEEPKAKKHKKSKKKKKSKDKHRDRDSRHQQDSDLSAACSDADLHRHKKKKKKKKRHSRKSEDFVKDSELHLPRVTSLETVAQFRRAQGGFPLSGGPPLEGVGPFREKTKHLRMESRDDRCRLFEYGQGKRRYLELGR
Method in brief: (§1)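 Labelled DUBs were enriched with NeutrAvidin, digested with LysC and trypsin, and run by diaPASEF LC-MS/MS. The labelling used Biotin-Ahx-Ub-VS at 0.5 µM final for 1 h on HEK293T lysate (495 µg per sample) previously treated in triplicate with fragment at 200 µM or vehicle for 3 h. Values are average log2 fragment/vehicle ratios by unpaired t-test on global-median-normalised Spectronaut quantities of proteins with ≥2 unique peptides.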

[2] = biological target: USP46 (UniProt P62068)
Sequence of USP46 (P62068 whole entry): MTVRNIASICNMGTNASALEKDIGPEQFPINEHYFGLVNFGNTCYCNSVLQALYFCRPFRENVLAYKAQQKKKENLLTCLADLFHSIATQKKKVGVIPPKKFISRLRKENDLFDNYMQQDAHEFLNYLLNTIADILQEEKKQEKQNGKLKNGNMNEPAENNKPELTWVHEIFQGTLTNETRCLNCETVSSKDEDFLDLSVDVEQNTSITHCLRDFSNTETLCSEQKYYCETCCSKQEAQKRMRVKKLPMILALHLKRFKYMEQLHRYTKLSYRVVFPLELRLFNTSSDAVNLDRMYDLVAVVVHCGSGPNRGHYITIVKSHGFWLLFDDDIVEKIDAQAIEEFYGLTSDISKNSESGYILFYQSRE
Method in brief: as §1

[3] = biological target: T2, USP47 (UniProt Q96K76)
T2 sequence (whole entry): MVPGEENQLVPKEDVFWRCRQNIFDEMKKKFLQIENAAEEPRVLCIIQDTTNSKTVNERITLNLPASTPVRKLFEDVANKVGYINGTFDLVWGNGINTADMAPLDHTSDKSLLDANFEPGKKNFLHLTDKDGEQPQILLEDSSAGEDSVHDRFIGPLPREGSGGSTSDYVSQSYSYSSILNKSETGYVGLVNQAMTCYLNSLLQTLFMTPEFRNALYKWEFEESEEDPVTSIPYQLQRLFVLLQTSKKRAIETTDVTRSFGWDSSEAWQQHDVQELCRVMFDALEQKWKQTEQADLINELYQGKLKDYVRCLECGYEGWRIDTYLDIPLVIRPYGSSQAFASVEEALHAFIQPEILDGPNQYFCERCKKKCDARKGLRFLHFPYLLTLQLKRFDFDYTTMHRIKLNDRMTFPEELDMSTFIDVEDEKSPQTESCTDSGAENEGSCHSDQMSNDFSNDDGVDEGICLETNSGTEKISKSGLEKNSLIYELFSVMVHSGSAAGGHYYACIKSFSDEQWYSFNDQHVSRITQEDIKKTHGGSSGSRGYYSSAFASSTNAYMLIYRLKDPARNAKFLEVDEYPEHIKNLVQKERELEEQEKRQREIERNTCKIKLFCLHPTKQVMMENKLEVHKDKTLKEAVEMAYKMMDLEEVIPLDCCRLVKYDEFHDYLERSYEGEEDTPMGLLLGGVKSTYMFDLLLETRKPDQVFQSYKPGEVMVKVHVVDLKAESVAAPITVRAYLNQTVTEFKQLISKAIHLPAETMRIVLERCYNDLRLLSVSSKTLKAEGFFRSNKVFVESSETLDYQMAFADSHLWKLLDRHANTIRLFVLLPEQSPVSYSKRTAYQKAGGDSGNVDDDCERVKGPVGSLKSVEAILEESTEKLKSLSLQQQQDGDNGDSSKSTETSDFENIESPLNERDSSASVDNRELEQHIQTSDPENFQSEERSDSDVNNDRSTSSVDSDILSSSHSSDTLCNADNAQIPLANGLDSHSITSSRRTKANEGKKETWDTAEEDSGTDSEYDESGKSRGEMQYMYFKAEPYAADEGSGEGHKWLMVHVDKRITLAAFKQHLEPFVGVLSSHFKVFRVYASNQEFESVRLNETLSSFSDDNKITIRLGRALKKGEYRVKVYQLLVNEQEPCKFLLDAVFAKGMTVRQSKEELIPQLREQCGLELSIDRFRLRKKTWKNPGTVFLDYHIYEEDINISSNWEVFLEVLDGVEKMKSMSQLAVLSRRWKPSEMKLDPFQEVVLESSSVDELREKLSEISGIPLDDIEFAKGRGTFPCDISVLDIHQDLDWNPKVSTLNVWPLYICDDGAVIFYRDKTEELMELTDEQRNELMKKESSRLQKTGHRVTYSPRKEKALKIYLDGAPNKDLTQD
Method in brief: as §1

[4] = biological target: T3, USP48 (UniProt Q86UV5)
T3 sequence (whole entry): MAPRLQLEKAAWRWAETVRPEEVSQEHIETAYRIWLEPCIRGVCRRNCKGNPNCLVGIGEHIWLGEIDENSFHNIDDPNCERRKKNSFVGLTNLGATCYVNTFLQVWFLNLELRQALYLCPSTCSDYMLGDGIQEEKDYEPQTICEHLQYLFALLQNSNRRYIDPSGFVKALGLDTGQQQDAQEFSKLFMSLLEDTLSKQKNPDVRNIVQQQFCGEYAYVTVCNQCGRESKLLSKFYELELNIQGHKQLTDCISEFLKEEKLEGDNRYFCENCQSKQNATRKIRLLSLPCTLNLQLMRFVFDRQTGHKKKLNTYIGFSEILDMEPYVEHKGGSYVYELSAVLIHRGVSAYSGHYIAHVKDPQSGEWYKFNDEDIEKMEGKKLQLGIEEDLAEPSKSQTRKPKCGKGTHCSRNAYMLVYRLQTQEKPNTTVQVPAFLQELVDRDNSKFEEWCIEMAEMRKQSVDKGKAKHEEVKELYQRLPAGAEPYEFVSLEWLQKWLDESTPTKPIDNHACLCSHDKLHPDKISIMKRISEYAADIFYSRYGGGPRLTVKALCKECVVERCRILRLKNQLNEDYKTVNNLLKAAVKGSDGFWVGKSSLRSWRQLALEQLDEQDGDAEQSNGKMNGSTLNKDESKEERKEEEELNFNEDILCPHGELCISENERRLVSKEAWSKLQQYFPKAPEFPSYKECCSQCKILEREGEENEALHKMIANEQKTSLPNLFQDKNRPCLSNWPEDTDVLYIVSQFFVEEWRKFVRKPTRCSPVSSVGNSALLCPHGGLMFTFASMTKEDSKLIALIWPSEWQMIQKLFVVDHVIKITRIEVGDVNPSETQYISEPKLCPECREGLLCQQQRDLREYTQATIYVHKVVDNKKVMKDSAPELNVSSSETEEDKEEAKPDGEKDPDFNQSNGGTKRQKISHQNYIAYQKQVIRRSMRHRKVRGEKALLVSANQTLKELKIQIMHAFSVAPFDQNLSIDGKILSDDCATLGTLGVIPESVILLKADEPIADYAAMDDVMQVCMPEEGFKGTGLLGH
Method in brief: as §1

[5] = biological target: T4, USP5 (UniProt P45974)
T4 sequence (whole entry): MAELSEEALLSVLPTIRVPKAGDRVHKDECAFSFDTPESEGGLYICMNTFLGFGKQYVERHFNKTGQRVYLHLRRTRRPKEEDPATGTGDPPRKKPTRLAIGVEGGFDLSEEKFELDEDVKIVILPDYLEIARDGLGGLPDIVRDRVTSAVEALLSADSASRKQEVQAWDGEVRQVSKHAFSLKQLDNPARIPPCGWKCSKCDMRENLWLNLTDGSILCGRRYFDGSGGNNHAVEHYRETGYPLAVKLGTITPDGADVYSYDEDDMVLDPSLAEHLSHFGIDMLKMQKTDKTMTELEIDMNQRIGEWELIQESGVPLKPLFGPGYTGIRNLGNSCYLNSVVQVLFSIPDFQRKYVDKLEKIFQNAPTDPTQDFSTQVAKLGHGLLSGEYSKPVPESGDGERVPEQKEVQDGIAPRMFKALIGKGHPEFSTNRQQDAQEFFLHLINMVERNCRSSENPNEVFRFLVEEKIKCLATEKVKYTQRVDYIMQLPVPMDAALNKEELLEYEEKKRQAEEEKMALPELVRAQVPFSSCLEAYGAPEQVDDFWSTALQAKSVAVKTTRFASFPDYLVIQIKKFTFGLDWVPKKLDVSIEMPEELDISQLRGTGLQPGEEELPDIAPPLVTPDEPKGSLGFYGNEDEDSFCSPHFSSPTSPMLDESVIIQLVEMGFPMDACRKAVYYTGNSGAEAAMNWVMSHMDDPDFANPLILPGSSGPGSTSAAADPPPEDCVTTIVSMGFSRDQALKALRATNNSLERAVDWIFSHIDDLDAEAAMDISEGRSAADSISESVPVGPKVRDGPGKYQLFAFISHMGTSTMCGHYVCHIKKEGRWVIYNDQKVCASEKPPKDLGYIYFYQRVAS
Method in brief: as §1

[6] = biological target: USP54 (UniProt Q70EL1)
Sequence of USP54 (Q70EL1 whole entry): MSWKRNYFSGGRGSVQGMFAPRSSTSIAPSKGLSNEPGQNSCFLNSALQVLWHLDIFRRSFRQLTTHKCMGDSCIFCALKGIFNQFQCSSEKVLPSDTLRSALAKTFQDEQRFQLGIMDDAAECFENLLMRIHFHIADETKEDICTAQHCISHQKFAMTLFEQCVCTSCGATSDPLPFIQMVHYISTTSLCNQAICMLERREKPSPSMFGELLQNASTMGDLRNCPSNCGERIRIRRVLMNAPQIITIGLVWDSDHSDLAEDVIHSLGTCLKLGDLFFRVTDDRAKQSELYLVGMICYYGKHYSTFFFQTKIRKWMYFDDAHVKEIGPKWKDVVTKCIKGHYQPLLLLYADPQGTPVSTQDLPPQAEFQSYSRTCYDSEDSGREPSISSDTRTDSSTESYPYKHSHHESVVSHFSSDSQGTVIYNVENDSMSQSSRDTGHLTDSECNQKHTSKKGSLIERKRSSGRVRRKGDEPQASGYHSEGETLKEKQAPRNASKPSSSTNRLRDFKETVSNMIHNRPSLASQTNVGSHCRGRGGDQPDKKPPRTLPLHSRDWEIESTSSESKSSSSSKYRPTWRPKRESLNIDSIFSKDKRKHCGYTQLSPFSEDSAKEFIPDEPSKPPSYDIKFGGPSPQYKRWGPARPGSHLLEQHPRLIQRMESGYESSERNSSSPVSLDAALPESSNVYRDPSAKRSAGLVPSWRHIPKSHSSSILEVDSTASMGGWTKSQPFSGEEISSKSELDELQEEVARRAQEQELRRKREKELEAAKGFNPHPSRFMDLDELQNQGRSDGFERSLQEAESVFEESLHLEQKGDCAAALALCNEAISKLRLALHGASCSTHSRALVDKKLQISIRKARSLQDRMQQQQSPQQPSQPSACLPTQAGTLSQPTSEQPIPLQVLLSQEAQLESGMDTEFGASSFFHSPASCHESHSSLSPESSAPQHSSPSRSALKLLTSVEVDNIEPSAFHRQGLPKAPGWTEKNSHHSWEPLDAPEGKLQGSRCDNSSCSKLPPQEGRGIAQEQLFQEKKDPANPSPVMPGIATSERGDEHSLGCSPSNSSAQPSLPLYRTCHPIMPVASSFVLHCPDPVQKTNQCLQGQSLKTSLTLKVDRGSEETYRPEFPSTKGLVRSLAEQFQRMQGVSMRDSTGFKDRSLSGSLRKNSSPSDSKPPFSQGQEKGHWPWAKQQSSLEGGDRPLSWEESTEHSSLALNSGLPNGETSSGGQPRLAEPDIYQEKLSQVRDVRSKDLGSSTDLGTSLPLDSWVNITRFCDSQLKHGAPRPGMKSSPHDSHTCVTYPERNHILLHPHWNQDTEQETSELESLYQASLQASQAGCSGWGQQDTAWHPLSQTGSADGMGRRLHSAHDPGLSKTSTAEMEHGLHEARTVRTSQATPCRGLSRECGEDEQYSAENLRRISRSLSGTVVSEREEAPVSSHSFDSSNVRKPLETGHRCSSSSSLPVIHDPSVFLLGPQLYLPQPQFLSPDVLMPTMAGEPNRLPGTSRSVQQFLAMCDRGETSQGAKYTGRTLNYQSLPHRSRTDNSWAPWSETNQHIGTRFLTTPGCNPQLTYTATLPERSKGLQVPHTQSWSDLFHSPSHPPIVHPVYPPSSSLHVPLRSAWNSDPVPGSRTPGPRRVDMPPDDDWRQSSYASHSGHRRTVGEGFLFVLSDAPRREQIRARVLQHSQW
Method in brief: as §1

[7] = biological target: USP7 (UniProt Q93009)
Sequence of USP7 (Q93009 whole entry, looked up): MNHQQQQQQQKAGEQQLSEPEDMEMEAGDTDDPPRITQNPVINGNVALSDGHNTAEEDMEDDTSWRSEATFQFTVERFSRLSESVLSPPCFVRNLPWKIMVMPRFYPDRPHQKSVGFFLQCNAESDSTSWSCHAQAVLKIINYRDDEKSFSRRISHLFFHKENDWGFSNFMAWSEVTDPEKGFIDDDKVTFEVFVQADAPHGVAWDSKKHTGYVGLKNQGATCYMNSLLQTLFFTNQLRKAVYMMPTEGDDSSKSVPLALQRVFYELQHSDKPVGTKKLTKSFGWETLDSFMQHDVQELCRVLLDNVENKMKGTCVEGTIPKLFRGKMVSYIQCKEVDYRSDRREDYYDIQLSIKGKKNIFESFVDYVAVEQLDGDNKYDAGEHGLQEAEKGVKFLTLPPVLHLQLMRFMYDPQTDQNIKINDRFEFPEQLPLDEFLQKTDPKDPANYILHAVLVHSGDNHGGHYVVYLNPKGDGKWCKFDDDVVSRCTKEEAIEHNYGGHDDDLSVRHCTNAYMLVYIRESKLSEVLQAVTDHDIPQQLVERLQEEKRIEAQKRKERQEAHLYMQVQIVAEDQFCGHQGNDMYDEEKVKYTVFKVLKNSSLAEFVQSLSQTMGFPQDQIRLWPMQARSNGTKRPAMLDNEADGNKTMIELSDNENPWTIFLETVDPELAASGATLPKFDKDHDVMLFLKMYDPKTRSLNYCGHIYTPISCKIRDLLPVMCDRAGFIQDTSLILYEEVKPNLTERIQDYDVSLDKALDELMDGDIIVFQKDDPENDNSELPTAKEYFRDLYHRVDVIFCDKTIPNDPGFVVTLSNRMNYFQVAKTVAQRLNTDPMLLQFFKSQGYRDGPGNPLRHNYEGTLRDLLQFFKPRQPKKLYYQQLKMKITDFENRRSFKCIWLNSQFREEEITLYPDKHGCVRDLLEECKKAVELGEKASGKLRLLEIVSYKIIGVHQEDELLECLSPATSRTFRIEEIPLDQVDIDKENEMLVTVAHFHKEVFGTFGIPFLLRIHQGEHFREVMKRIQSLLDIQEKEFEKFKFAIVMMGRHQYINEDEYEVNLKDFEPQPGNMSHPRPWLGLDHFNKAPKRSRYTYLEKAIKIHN
Method in brief: as §1

[8] = biological target: T5, USP8 (UniProt P40818)
T5 sequence (whole entry): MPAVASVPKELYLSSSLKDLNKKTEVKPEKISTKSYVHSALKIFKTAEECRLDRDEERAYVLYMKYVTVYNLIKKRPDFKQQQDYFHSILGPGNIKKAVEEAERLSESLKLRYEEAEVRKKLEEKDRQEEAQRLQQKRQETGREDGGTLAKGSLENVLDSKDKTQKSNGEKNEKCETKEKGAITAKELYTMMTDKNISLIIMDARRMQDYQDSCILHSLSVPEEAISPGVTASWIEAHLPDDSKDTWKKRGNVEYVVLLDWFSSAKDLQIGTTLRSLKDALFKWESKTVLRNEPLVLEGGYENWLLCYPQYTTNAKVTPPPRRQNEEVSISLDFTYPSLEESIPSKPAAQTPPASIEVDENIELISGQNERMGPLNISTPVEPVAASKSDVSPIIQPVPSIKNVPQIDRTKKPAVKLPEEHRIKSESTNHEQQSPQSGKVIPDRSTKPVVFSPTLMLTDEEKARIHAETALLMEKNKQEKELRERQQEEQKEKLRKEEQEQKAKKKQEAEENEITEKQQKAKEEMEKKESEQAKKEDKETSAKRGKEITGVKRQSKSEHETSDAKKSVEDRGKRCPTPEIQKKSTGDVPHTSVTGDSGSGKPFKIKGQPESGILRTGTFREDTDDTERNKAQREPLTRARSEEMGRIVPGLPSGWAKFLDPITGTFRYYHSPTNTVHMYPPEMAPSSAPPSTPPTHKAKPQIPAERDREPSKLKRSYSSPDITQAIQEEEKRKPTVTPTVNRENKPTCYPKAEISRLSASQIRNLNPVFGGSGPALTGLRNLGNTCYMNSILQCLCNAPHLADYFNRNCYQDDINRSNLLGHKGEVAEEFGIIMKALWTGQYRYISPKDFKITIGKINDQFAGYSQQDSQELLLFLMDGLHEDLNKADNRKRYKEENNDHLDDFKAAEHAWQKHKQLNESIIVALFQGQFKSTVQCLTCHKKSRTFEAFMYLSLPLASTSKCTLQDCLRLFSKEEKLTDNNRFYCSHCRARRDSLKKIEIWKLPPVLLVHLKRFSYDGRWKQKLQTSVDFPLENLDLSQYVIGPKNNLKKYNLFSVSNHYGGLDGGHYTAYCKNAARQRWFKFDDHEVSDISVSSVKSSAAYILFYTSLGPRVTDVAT
Method in brief: as §1

[9] = biological target: USP9X (UniProt Q93008)
Method in brief: as §1

[10] = biological target: UniProt O00487
Sequence of UniProt O00487 (O00487 whole entry): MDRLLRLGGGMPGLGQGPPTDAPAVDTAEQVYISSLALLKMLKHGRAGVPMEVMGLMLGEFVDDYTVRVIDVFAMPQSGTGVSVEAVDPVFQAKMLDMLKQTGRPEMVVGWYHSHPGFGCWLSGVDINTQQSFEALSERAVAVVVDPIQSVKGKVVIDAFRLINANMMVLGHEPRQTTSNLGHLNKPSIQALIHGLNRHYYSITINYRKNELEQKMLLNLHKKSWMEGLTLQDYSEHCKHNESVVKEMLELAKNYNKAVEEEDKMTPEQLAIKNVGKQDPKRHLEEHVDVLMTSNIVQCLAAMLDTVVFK
Method in brief: as §1

Measured: log2 ratio of Biotin-Ahx-Ub-VS probe labelling

Cc1ccc2nnc(CNC(=O)CCl)n2c1
inactive: [1] 0.336 | [2] -0.000756 | [3] 0.13 | [4] -0.0762 | [5] 0.114 | [6] 0.357 | [7] 0.0284 | [8] 0.28 | [9] 0.0675 | [10] -0.0931

O=C(CCl)NC1CCC(C(F)(F)F)CC1 (stereo not given)
inactive: [1] 0.589 | [2] -0.0439 | [3] -0.0726 | [4] -0.174 | [5] -0.36 | [6] 0.0395 | [7] -0.303 | [8] -0.0509 | [9] -0.178 | [10] -0.185

CN(C(=O)CCl)c1nc2ccccc2s1
inactive: [1] 0.236 | [2] -0.305 | [3] -0.107 | [4] -0.574 | [5] -0.191 | [6] -0.996 | [7] -0.566 | [8] -0.0186 | [9] -0.325 | [10] -0.00105

C/C(=C\CNC(=O)CCl)c1cnn(C)c1.Cl
inactive: [1] 0.377 | [2] -0.21 | [3] -0.51 | [4] -0.224 | [5] -0.543 | [6] -0.0188 | [7] -0.224 | [8] 0.115 | [9] -0.138 | [10] -0.0232
